Anthrax LT inh: anthrax lethal toxin internalization inhibition; Cells, anthrax lethal toxin internalization, FRET ratio (460/530); actives 0.67% (n = 70,000); AID 912; Potency, µM (doses to about 40 µM), for inactives: at the highest dose activity change, negative = inhibition, hits mostly inhibitors; further: on the % scale 0 is the no-effect control and ±100 the full control effect; nearly all actives have a fitted effect of over 50% in size
AmpC det inh: AmpC beta-lactamase inhibition, detergent assay; Potency, µM (series often up to 28.7 µM), without a hit: at the highest dose activity change, negative = inhibition; AID 584; actives 0.09% (n = 71,000); purified AmpC, nitrocefin hydrolysis with detergent; P00811; active means well fitted curve in the direction sought with a large enough effect; inconclusive means small, poorly fitted or top-dose-only effect; further: on the % scale 0 is the no-effect control and ±100 the full control effect
Target sequence (P00811 whole entry, looked up): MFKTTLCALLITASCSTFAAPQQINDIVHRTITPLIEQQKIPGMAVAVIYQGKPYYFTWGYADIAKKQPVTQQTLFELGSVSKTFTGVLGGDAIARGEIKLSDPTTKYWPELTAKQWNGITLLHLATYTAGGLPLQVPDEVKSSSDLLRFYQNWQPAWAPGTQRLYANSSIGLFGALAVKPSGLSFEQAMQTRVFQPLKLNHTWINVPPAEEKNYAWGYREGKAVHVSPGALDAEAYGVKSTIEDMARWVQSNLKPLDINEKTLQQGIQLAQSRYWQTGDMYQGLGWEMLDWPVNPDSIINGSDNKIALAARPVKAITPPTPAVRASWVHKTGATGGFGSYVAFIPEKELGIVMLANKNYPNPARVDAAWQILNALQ
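E. coli AmpC (5.3 nM) in 20 mM phosphate pH 7.0 with 0.01% Triton X-100, preincubated 15 min RT with compound; nitrocefin (2 uL of 800 uM stock) hydrolysis followed by 480 nm absorbance every 20 s over 4 min.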
Prx2 Sm inh: blocks S. mansoni peroxiredoxin 2 enzymatic activity. S. mansoni Prx2 activity coupled to TGR/GSH (TGR is thioredoxin glutathione reductase), NADPH fluorescence loss, qHTS. Potency, µM. actives 0.07% (n = 65,000)
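Activity is read as the drop in NADPH fluorescence (365/450 nm), recorded every 30 sec for 8 min after H2O2 addition. Prx2 is coupled to TGR-driven NADPH oxidation through glutathione, in phosphate buffer pH 7.4.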
AmpC nodet inh: inhibitors of E. coli AmpC beta-lactamase without detergent; AmpC nitrocefin hydrolysis, absorbance 480 nm, no detergent; Potency, µM (series often up to 28.7 µM), without a hit: at the top dose activity change, negative = inhibition; actives 1.8% (n = 71,000); further: % of control where 0% means no effect
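AmpC in 20 mM phosphate buffer pH 7.0 was preincubated 15 min at room temperature with compounds. Nitrocefin (800 uM stock) was then added and hydrolysis followed at 480 nm every 20 s for 4 min.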
* = called active by the depositor; ? = inconclusive; / = not tested or not shown; ! = not confirmed by another sample; [ ] = another dose, or the depositor's remark. Sampled rows, rich in hits. Any-hit rate of the full collection: about 2.4%. Unless noted, the call rests on the fitted dose curve. Potency means the concentration at half of the fitted maximal effect.

SMILES | Anthrax LT inh | AmpC det inh | Prx2 Sm inh | AmpC nodet inh
CCOC(=O)c1cccc(NC(=O)CN2C(=O)C3C4C=CC(C4)C3C2=O)c1 (stereo not drawn) | 9% | 4% | >57 | 3%
CC(C)(C)OC(=O)N1CCC(C(N)=O)CC1 | -13% | 12% | >57 | 4µM*[single pt active]
CCn1ncc(Br)c1C(=O)Nc1sc2c(c1C(=O)OC)CCC2 | -3% | -4% | >57 | -3%
Cc1cc(C)cc(N2CC(C(=O)O)CC2=O)c1 (stereo not drawn) | / | -3% | >57 | 4%
O=c1oc2ccccc2n1CCc1ccccc1 | -4% | -2% | >57 | -11%
CC1(C)S[C@@H]2[C@H](NC(=O)[C@@H](N)c3ccccc3)C(=O)N2[C@H]1C(=O)O[C@H]1OC(=O)c2ccccc21 | -7%[3.58 µM] | ? | >57 | 0.04µM*
C[C@@H](C(=O)O)/C(=C/c1ccc2c(c1)OCO2)C(=O)O | ? | -7%[5.75 µM] | >57 | 0%[5.75 µM]
COCCNC(=O)C(C)OC(=O)c1cc2occc2n1C (stereo not drawn) | 12% | 2% | >57 | 8%
COc1ccc(S(=O)(=O)Cc2ccc(C(=O)NCc3ccc(F)cc3)o2)cc1 | ? | 6% | >57 | 4µM*[single pt active]
C=C1Cn2c(nnc2-c2ccc(Cl)cc2)S1 | 1% | 12% | >57 | 4µM*[single pt active]
Cc1noc(C)c1-c1ccc2ncnc(Nc3ccccc3)c2c1 | 11% | 10% | >57 | 12%
CCCSc1nnc(Cn2c(=O)sc3ccccc32)n1C | -14% | 12% | >57 | 4µM*[single pt active]
COc1ccccc1-c1nnc(SCC(=O)NCc2c(C)c(Cl)cc(C(C)C)c2O)o1 | 10µM* | 0% | >57 | 94%
CCOc1cccc(-c2nnc3sc(COc4ccc(C)cc4)nn23)c1 | -13% | 1% | >57 | 16%
O=C(CCCC1=NS(=O)(=O)c2ccccc2N1)N1CCN(c2ccc(Cl)cc2)CC1 | ? | 25% | >57 | 4µM*[single pt active]
O=C(NCCC1=CCCCC1)C1CCCN(S(=O)(=O)c2cccc3cccnc23)C1 (stereo not drawn) | -27% | 0% | >57 | 63%
COc1cc(SC)ccc1C(=O)Nc1ccc2c(c1)OCCO2 | 10µM* | 5% | >57 | 29%
CC1(C)S[C@@H]2[C@H](NC(=O)[C@@H](NC(=O)N3CCNC3=O)c3ccccc3)C(=O)N2[C@H]1C(=O)O | -1%[3.58 µM] | 7.9µM* | >57 | 5µM*
COCCCNC(=O)c1ccc(CS(=O)(=O)c2ccc(OC)cc2)o1 | -11% | 12% | >57 | 4µM*[single pt active]
N#Cc1c(-c2ccc(Cl)cc2Cl)nc2n(c1=O)CCS2 | ? | 0% | >57 | 10µM*[single pt active]
N#CC1=C2SCN(c3ccccc3)CN2C(=O)CC1c1c(Cl)cccc1Cl (stereo not drawn) | ? | 8% | / | 2.5µM*
Nc1nn(S(=O)(=O)c2cccc3nsnc23)cc1-c1ccc(Br)cc1 | ? | -6% | >57 | 13µM*[single pt active]
COc1ccccc1CNC(=O)C1CCN(S(=O)(=O)N2CC(C)CC(C)C2)CC1 (stereo not drawn) | 19% | 2% | >57 | 58%
Cc1cccc(NC(=O)NCCN2C(=O)C3C4C=CC(C4)C3C2=O)c1 (stereo not drawn) | -8% | 11% | >57 | 4µM*[single pt active]
COc1ccc(OC)c(C2CC(=O)N3CN(c4ccc(C)c(Cl)c4)CSC3=C2C#N)c1 (stereo not drawn) | -15% | 11% | >57 | -8%
SMILES | Anthrax LT inh | AmpC det inh | Prx2 Sm inh | AmpC nodet inh
COc1ccccc1C(=O)Nc1ccc2c(c1)OCCO2 | 1% | -1% | >57 | -2%
N[C@H](C(=O)O)C1[C@H](C(=O)O)[C@H]1C(=O)O (stereo partly drawn) | 0% | 0% | >57 | 3%
COc1cc(OC)c(C2CC(=O)N3CN(c4ccccc4)CSC3=C2C#N)cc1OC (stereo not drawn) | ? | 1% | >57 | 57%
Cc1noc(NS(=O)(=O)c2ccc(NC(=O)CSc3ncccn3)cc2)c1C | 4% | 3% | 6.8* | -8%
CC1(C)C2CCC1(C)C(NC1=NCCC1)C2 (stereo not drawn) | 0% | -5% | >57 | -10%
Cn1cccc1Cc1nnc(SCC(N)=O)n1-c1ccc(F)cc1 | 8% | 10% | >57 | 4µM*[single pt active]
COc1ccc(NC(=O)NCCCN2CCCC2=O)cc1 | -2% | 11% | >57 | 4µM*[single pt active]
O=C1C(Cl)=C(Cl)C(=O)C(Cl)=C1Cl | ? | -24% | / | 13µM*
Cc1ccccc1-c1noc(-c2ccc(O)cc2)n1 | 10µM* | -3% | / | -7%
COc1ccc(NC(=O)NCCCN2CCCCC2C)cc1 (stereo not drawn) | 1% | -1% | >57 | -7%
Cn1c(Cc2ccccc2)nnc1SCC(=O)Nc1ccccc1N1CCOCC1 | -10% | -6% | >57 | 45%
COc1ccc(OCCNS(=O)(=O)c2ccccc2)cc1 | 5% | 3% | / | -11%
O=C1NC(=O)[C@]2(Cc3ccccc3N3CCN(c4ccccc4)CC32)C(=O)N1Cc1ccccc1 (stereo partly drawn) | / | 2% | >57 | 10µM*[single pt active]
CC[N+](CC)(CC)CCOc1cccc(OCC[N+](CC)(CC)CC)c1OCC[N+](CC)(CC)CC | -4%[3.58 µM] | -5%[12.8 µM] | ? | 13µM*!
COc1cccc(CNC(=O)Nc2cccs2)c1 | ? | -1% | >57 | 13µM*
Cc1cc(C(=O)N2CCC(C(F)(F)F)n3nccc32)on1 (stereo not drawn) | 9% | 11% | >57 | -2%
N#CC(C#N)=NNc1cccc(Cl)c1 | 2.5µM* | / | / | /
CC(Oc1ccc(Cl)cc1Cl)C(=O)N(Cc1ccco1)C1CCS(=O)(=O)C1 (stereo not drawn) | -7% | 13% | >57 | 88%
Oc1c(Cl)cc(C(c2cc(Cl)c(O)c(Cl)c2)C(c2cc(Cl)c(O)c(Cl)c2)c2cc(Cl)c(O)c(Cl)c2)cc1Cl | -8%[8 µM] | -3%[5.75 µM] | >57 | -26%[5.75 µM]
COc1ccc([C@H](O)c2ccccn2)cc1 | -7%[8 µM] | -7%[5.75 µM] | >57 | 2%[5.75 µM]
Cc1csc(Sc2nc3c(c(=O)[nH]c(=O)n3C)n2CCCc2ccccc2)n1 | -13% | -5% | >57 | 16µM*[single pt active]
O=C(Nc1cnc2ccccc2c1)c1ccco1 | -1% | -2% | >57 | 6%
Cc1cc(C)nc(SCC(=O)Nc2ccc(S(=O)(=O)Nc3onc(C)c3C)cc2)n1 | -5% | 5% | >57 | 7%
N#CCSc1nc2ccccc2c(=O)n1CCC(=O)NCCc1ccccc1 | 1% | -3% | >57 | 16µM*[single pt active]
O=C(NC1CCCCC1)N1CCC(n2c(=O)[nH]c3ccccc32)CC1 | -14% | 18% | >57 | 3.2µM*[single pt active]
N#CC1=C2SCN(c3ccccc3)CN2C(=O)CC1c1ccccc1Cl (stereo not drawn) | ? | 9% | >57 | 2.5µM*
COc1ccccc1-c1nnc(SCC(=O)Nc2c(Cl)cccc2Cl)o1 | 20% | -3% | >57 | -14%
CC(=O)NCCn1c(SCC#N)nc2ccccc2c1=O | ? | 1% | >57 | 6%
CCC(C)c1ccc2oc(-c3ccc(NC(=O)c4ncn[nH]4)cc3)nc2c1 (stereo not drawn) | ? | -5% | >57 | 13µM*[single pt active]
COCCOC(=O)c1c(C)oc2ccc(OC(=O)c3ccc4c(c3)OCO4)cc12 | -15% | 3% | >57 | 54%

High-throughput results deposited in PubChem BioAssay by National Center for Advancing Translational Sciences (NCATS).
